From the supplement of paper PMC3484114
± gives the standard deviation.

Tested on: OVCAR-3-derived ovarian cancer stem-like cells (spheroids)
Test: cell growth relative to untreated control; higher = more growth (less inhibition)
Settings: 2.29 µM; 96 h
Outline: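 Stem-like cells derived from OVCAR-3 spheroids were dissociated with trypsin and seeded at 50,000 cells/mL in stem cell medium in ultra-low attachment 96-well plates, then preincubated for 24 h. Each compound was added at 2.29 uM to 4 replicate wells and left for 96 h at 37°C, 5% CO2. Viability came from TOX8 resazurin fluorescence (ex 560/em 590 nm) read after 4 h. Percent growth was expressed relative to untreated wells, after blank subtraction and removal of outliers by the Grubbs test.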

SMILES | cell growth [%]
Cc1ccccc1NC(=O)C(=O)C(C#N)c1ccccc1C (stereo unspecified) | 7.3 ± 3.2
CN(C)c1ccc2c(SCC(=O)OCC(=O)[C@@]3(O)CC[C@H]4[C@@H]5CCC6=CC(=O)C=C[C@]6(C)[C@H]5C(=O)C[C@@]43C)c3ccc(N(C)C)cc3nc2c1 | 59.1 ± 8.1
Cc1ccc2ccc3ccc(C)nc3c2n1 | 18.5 ± 10
NC(=O)NO | 107 ± 15
Nc1ccc2c(c1)CN1C(=O)c3ccccc3C1=N2 | 72.9 ± 5.6
CC(=O)C1=C(O)C2(O)C(=O)c3c(c(C)c4ccc(C)c(O)c4c3O)CC2C(N)C1=O (stereo unspecified) | 118 ± 30
O=C1Oc2ccccc2C1C/C(=N\Nc1ccccc1)c1ccccc1O (stereo unspecified) | 158 ± 100
COc1ccc2c(c1[N+](=O)[O-])CC[C@@H]1[C@@H]2CC[C@]2(C)C(=O)CC[C@@H]12 | 152 ± 33
O=C(c1ccccc1)C1OC12C(=O)Nc1c(Cl)cc(Cl)cc12 (stereo unspecified) | 94.6 ± 19
CN(C)[C@@H]1C(=O)C(C(N)=O)=C(O)[C@@]2(O)C(=O)C3=C(O)c4c(O)cccc4C[C@H]3C[C@@H]12 | 57.8 ± 20
Cc1ccc(C)c(NC(=O)C(=O)C(C(=O)c2ccc3ccccc3c2)C2OC(=O)c3ccccc32)c1 (stereo unspecified) | 121 ± 78
O=C(O)c1ccc(Nc2c3ccccc3nc3ccccc23)cc1 | 98 ± 12
CC(=O)N(C)c1ccc(Nc2cc(C)[nH]c3ccc4ncnc4c23)cc1 | 81.9 ± 23
N#Cc1ccccc1NC(=O)C(=O)C(C(=O)c1ccccc1F)C1OC(=O)c2ccccc21 (stereo unspecified) | 98.8 ± 24
N[C@H](C(=O)O)[C@H]1ON=C(Cl)[C@H]1O | 91.4 ± 16
C=C(C#N)C(=O)OCC(CC)CC.C=C(C#N)C(=O)OCC(CC)CC.CS(C)=O.CS(C)=O.Nc1c(N=Nc2ccc(-c3ccc(N=Nc4cc(S(=O)(=O)[O-])c5ccccc5c4N)cc3)cc2)cc(S(=O)(=O)[O-])c2ccccc12.[Pt+2] | 107 ± 14
